Source: ChEMBL document CHEMBL1961873, “Compounds: GSK PKIS; Assays: Nanosyn kinase panel” (2012)

How the values were obtained:
[1] = molecular target: Tyrosine-protein kinase SYK (Homo sapiens) (UniProt P43405); settings: at 1 µM
[2] = molecular target: T1, Tyrosine-protein kinase Tec (Homo sapiens) (UniProt P42680); settings: at 0.1 µM
T1 sequence (whole entry): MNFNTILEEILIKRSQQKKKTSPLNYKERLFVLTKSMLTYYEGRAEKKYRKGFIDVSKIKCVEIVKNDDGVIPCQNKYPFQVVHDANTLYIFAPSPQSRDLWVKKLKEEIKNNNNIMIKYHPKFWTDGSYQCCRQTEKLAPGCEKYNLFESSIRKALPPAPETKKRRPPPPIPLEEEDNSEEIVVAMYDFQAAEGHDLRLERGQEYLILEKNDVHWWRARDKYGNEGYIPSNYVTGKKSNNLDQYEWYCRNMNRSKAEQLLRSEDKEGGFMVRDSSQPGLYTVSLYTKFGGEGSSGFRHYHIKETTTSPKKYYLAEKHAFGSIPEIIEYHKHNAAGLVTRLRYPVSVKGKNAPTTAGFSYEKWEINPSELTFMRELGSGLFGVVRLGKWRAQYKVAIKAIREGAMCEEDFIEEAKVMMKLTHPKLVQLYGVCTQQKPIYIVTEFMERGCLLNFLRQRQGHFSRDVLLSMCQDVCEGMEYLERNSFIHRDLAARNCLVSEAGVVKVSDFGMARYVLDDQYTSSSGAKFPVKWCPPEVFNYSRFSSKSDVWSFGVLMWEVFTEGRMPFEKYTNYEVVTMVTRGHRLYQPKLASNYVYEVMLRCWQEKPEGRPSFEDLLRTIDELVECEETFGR

[3] = molecular target: T1, Tyrosine-protein kinase Tec (Homo sapiens); settings: at 1 µM
[4] = molecular target: Angiopoietin-1 receptor (Homo sapiens) (UniProt Q02763); settings: at 0.1 µM
Chain of Angiopoietin-1 receptor (Homo sapiens) (Q02763 whole entry): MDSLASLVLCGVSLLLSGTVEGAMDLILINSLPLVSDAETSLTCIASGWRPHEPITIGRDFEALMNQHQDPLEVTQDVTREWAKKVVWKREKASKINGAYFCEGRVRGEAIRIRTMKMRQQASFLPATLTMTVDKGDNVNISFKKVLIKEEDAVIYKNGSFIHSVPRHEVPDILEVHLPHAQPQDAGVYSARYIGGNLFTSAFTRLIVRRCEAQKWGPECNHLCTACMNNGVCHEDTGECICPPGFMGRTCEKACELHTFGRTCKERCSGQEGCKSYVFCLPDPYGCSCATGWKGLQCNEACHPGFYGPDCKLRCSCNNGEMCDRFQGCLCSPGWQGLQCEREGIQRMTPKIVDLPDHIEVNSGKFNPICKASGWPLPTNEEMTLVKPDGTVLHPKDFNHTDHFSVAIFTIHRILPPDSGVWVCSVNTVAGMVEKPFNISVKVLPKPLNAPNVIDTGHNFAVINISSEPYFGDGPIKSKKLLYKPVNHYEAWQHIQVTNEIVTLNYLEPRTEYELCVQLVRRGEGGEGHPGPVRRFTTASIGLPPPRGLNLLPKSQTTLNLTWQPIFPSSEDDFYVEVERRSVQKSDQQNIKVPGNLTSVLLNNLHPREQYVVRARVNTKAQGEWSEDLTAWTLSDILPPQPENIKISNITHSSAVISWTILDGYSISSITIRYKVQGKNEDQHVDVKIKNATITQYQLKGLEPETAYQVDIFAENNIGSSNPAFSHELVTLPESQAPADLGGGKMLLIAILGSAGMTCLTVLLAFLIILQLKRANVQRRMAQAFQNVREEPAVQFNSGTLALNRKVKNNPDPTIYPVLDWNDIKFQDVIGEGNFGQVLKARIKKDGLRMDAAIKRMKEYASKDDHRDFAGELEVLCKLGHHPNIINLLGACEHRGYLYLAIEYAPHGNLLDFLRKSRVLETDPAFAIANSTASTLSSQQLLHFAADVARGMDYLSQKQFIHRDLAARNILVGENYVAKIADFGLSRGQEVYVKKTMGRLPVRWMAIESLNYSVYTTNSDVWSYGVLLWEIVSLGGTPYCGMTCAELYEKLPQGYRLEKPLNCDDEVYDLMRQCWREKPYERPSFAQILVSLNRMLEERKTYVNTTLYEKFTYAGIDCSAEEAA

[5] = molecular target: Angiopoietin-1 receptor (Homo sapiens) (UniProt Q02763); settings: at 1 µM
[6] = molecular target: T2, Non-receptor tyrosine-protein kinase TNK1 (Homo sapiens) (UniProt Q13470); settings: at 0.1 µM
T2 sequence (whole entry): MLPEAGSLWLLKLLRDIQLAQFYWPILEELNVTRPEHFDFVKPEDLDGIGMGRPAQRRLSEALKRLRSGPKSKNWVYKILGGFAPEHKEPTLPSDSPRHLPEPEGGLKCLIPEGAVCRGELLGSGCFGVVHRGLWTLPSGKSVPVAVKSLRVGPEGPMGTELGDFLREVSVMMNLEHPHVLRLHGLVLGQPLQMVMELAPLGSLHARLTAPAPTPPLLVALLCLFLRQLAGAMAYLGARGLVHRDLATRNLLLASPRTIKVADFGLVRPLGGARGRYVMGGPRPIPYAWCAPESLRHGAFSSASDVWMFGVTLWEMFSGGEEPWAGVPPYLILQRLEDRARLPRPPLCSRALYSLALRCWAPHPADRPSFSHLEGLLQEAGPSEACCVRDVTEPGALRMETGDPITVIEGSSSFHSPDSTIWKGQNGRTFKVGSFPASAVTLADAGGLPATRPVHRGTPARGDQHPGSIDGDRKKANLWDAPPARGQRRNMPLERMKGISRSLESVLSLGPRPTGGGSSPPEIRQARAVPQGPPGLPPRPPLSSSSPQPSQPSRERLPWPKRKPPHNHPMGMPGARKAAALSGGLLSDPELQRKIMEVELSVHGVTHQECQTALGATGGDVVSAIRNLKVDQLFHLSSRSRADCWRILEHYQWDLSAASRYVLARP

[7] = molecular target: T2, Non-receptor tyrosine-protein kinase TNK1 (Homo sapiens); settings: at 1 µM
[8] = molecular target: Activated CDC42 kinase 1 (Homo sapiens) (UniProt Q07912); settings: at 0.1 µM
Chain of Activated CDC42 kinase 1 (Homo sapiens) (Q07912 whole entry, looked up): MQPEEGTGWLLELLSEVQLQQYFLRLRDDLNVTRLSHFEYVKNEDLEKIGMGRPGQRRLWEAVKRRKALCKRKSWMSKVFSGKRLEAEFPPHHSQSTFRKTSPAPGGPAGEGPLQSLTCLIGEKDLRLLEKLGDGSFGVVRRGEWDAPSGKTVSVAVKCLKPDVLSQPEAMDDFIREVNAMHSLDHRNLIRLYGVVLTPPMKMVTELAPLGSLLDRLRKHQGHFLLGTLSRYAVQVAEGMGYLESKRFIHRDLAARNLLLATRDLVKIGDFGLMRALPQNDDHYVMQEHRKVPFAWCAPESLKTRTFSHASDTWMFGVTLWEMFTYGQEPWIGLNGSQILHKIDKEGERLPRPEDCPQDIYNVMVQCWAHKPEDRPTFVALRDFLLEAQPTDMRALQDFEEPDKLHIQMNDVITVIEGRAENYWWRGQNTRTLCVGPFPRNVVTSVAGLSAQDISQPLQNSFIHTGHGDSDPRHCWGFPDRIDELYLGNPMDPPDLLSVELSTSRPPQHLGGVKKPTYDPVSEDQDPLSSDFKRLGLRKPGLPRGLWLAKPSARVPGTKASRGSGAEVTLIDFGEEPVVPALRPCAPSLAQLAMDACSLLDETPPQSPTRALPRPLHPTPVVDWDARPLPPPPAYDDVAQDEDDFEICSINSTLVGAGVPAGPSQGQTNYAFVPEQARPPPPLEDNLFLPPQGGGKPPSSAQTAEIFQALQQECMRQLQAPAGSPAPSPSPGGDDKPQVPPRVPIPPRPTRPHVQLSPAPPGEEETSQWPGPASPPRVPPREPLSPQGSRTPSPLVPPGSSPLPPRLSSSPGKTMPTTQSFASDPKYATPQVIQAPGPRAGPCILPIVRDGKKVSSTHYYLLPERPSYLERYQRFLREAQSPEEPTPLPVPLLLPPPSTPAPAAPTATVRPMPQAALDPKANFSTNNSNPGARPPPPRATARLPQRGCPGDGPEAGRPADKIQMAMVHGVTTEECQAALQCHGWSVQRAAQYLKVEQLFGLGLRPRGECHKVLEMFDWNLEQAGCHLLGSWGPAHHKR

[9] = molecular target: Activated CDC42 kinase 1 (Homo sapiens) (UniProt Q07912); settings: at 1 µM
[10] = molecular target: High affinity nerve growth factor receptor (Homo sapiens) (UniProt P04629); settings: at 0.1 µM
Chain of High affinity nerve growth factor receptor (Homo sapiens) (P04629 33-796 limits assumed): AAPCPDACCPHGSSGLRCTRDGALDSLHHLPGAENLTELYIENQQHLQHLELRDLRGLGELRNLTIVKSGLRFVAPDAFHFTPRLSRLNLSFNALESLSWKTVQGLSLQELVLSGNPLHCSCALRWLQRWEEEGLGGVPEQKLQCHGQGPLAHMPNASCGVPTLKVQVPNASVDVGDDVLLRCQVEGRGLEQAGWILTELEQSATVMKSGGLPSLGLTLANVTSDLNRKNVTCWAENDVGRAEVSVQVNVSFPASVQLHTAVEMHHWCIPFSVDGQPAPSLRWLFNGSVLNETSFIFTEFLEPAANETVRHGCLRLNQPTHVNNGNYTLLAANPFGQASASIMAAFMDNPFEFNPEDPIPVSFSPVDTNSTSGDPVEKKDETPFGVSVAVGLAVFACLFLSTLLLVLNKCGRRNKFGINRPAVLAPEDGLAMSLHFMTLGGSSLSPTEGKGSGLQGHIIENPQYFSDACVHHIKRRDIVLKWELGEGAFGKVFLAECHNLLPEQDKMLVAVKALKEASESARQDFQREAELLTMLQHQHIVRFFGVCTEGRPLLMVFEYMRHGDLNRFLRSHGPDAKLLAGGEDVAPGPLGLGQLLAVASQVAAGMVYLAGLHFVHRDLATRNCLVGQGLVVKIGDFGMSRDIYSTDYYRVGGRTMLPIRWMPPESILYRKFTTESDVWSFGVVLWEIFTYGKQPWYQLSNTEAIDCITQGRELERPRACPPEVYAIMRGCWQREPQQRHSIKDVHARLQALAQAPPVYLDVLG

[11] = molecular target: High affinity nerve growth factor receptor (Homo sapiens) (UniProt P04629); settings: at 1 µM
[12] = molecular target: BDNF/NT-3 growth factors receptor (Homo sapiens) (UniProt Q16620); settings: at 0.1 µM
Chain of BDNF/NT-3 growth factors receptor (Homo sapiens) (Q16620 32-822 limits assumed): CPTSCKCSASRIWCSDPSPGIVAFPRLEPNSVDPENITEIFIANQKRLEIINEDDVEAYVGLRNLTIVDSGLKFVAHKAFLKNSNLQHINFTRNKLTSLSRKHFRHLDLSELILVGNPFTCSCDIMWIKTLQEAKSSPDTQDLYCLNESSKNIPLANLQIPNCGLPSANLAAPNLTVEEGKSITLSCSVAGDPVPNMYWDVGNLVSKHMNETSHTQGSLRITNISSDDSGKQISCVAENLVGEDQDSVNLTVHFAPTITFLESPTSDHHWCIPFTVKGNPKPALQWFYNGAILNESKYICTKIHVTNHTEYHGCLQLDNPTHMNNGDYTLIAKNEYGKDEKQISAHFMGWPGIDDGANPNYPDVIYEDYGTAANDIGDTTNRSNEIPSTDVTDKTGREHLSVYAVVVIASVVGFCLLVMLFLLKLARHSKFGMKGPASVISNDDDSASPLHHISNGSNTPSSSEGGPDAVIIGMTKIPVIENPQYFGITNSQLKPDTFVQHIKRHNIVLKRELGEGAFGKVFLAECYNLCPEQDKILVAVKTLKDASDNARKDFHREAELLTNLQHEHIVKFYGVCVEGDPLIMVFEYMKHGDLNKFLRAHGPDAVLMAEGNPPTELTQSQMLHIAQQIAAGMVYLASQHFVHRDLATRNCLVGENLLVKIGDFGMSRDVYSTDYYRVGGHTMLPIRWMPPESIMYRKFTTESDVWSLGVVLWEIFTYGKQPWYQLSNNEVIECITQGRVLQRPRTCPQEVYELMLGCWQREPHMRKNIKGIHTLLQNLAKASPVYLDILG

[13] = molecular target: BDNF/NT-3 growth factors receptor (Homo sapiens) (UniProt Q16620); settings: at 1 µM
[14] = molecular target: NT-3 growth factor receptor (Homo sapiens) (UniProt Q16288); settings: at 0.1 µM
Chain of NT-3 growth factor receptor (Homo sapiens) (Q16288 32-839 limits assumed): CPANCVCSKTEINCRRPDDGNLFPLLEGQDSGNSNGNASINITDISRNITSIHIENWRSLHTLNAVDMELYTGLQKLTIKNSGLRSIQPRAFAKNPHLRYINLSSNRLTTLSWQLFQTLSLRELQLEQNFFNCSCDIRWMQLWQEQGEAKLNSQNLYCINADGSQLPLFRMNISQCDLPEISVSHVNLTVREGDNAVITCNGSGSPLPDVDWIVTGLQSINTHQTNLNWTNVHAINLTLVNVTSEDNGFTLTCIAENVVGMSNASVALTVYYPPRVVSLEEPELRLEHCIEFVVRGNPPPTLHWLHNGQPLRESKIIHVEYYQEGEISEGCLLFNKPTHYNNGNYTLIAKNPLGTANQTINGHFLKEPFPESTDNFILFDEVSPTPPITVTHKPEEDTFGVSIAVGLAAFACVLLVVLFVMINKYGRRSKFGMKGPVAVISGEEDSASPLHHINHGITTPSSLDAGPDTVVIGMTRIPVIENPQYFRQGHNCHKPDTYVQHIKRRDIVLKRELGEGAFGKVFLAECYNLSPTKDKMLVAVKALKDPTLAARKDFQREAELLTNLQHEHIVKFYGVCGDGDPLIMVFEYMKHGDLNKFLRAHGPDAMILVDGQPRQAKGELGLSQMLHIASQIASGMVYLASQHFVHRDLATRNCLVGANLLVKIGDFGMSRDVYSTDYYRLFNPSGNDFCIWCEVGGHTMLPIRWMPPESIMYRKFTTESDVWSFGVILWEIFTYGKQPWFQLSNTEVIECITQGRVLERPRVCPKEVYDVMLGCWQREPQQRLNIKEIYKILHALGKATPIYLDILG

[15] = molecular target: NT-3 growth factor receptor (Homo sapiens) (UniProt Q16288); settings: at 1 µM
[16] = molecular target: T3, Tyrosine-protein kinase TXK (Homo sapiens) (UniProt P42681); settings: at 0.1 µM
T3 sequence (whole entry): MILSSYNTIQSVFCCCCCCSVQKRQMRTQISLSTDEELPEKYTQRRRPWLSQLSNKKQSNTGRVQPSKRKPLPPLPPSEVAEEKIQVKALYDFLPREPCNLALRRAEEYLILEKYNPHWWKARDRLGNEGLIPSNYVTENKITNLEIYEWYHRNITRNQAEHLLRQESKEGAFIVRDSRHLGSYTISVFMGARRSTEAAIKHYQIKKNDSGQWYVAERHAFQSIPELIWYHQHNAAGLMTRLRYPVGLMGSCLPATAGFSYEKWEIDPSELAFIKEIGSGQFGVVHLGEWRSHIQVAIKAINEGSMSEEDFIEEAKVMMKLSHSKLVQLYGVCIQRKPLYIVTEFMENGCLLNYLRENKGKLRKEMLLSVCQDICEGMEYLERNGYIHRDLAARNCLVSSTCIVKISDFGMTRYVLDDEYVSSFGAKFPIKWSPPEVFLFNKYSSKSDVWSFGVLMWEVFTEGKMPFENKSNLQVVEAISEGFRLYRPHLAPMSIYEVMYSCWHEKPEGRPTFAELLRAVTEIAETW

[17] = molecular target: T3, Tyrosine-protein kinase TXK (Homo sapiens); settings: at 1 µM
[18] = molecular target: Non-receptor tyrosine-protein kinase TYK2 (Homo sapiens) (UniProt P29597); settings: at 0.1 µM;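 also: each value is a mean of the inhibition readings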
[19] = molecular target: T4, Dual specificity protein kinase TTK (Homo sapiens) (UniProt P33981); settings: at 1 µM;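 also: reported figures are mean TTK inhibition at 1 µM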
T4 sequence (whole entry): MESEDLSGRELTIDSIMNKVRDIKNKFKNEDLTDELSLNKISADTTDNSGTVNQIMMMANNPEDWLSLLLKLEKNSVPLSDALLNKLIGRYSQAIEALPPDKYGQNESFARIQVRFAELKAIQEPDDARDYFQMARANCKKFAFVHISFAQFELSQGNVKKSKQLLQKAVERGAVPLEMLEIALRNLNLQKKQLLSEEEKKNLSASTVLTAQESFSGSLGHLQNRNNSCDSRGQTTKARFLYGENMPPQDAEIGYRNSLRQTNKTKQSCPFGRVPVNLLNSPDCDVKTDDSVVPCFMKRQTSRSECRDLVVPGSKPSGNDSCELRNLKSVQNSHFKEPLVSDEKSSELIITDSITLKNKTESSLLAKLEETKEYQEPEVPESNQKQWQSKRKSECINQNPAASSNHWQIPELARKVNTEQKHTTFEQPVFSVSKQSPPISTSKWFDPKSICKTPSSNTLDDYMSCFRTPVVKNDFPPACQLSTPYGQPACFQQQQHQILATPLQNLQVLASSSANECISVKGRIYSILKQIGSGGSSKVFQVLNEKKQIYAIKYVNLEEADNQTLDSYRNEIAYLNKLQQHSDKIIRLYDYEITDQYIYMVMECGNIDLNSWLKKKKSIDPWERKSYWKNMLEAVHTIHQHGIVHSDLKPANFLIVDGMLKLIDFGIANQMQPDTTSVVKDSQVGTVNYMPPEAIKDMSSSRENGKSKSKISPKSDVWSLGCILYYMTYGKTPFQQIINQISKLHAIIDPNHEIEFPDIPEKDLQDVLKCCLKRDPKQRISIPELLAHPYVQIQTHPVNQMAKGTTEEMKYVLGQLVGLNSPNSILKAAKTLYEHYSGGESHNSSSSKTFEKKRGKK

[20] = molecular target: T5, Aurora kinase A (Homo sapiens) (UniProt O14965); settings: at 0.1 µM;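 also: each reported value is a mean percent inhibition of Aurora-A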
T5 sequence (whole entry): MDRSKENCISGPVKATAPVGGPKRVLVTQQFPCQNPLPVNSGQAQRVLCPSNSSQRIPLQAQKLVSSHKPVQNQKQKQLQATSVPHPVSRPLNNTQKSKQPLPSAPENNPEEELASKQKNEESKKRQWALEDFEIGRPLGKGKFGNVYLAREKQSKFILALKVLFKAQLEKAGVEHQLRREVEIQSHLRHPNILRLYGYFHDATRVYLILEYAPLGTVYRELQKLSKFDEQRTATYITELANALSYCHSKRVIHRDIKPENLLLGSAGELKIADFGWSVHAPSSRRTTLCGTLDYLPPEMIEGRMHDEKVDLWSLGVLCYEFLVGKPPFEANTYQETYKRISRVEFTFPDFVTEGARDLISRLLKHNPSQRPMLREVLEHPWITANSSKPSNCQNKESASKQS

Structure (SMILES) | inhibition [1] | inhibition [2] | inhibition [3] | inhibition [4] | inhibition [5] | inhibition [6] | inhibition [7] | inhibition [8] | inhibition [9] | inhibition [10] | inhibition [11] | inhibition [12] | inhibition [13] | inhibition [14] | inhibition [15] | inhibition [16] | inhibition [17] | inhibition [18] | inhibition [19] | inhibition [20]
COC(=O)c1cncc(/C=C/c2c(C)cc(O)cc2C)c1 | -1.42% | 6.12% | 20.5% | 1% | 1.3% | 4.05% | 20% | 1.2% | 5.39% | 2.21% | 0.47% | 2.4% | 4.35% | 2% | 6.12% | 4.44% | 22.5% | -4.1% | 1.18% | 2.33%
Nc1ccc(C#Cc2cncnc2Nc2ccc(OCc3cccc(F)c3)c(Cl)c2)cc1 | -2.35% | -0.48% | 3.77% | 1.84% | 3.47% | -0.01% | – | 1.62% | 1.81% | 4.31% | 0.62% | 1.89% | 1.57% | 2.2% | 1.81% | -1.58% | 2.93% | 0.67% | 6.25% | 2.18%
COc1cc(/C=N/Nc2ncnc3c2cnn3C(C)C)ccc1O | 35.4% | 3.27% | 13.6% | 0.88% | 12.2% | 1.37% | 7.79% | 0.51% | 5.5% | 1.66% | 8.39% | 4.28% | 31.4% | 3.32% | 29.1% | 3.5% | 14.1% | 0.13% | 2.81% | 3.73%
CN(C)C(=O)O[C@@H]1CN[C@@H](C#Cc2cc3ncnc(Nc4ccc(OCc5cccc(F)c5)c(Cl)c4)c3s2)C1 | 0.74% | 2.88% | 6.39% | 1.52% | 4.73% | 0.44% | 8.64% | -0.35% | -0.22% | -3.09% | -4.24% | -0.65% | -0.85% | 2.82% | 0.46% | 2.85% | 5.35% | 1.84% | 4.98% | 1.79%
O=C1Nc2ccccc2/C1=C/Nc1ccc2[nH]c(=O)[nH]c2c1 | -5.15% | 9.34% | 13.8% | 5.76% | 9.19% | 4.65% | 21.3% | 1.41% | 4.86% | 11.6% | 53.9% | 26.2% | 72.7% | 26.2% | 74.2% | 6.68% | 7.08% | -6.64% | 38.8% | 6.9%
NC(=O)c1cccc(Nc2nccc(Nc3cccc(F)c3)n2)c1 | -2.49% | 6.51% | 34.3% | 1.74% | 10.1% | 6.18% | 44.3% | 2.29% | 22.2% | 1.89% | 2.65% | 1.46% | 14.8% | -1.62% | 5.94% | 6.53% | 29% | 3.52% | 6.29% | 14.9%
